Experimental data: PubChem BioAssay (NCATS)
Inconclusive results are not listed. Entries that show only a call come without a potency. Active and inactive are the calls of the source. Calls follow the shape of the dose curve; as a rule, active = well fitted inhibition curve with a large enough effect; inconclusive = small, poorly fitted or top-dose-only effect; inactive = flat fitted curve, though single readings scatter.

system: Zika virus NS2B-NS3 protease; assay: Primary screen GU AMC qHTS for Zika virus inhibitors (AID 1347154); details: Zika NS2B-NS3 unlinked protease, AMC fluorogenic substrate; series mostly up to 54.1 µM; also: nearly all actives have a fitted effect of over 70% in size
How it was run: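 Unlinked Zika NS2B hydrophilic domain–NS3 protease complex at 25 nM in 10 mM Tris-HCl pH 8.0, 0.01% Tween 20, with an AMC peptide substrate. Fluorescence change (340/450 nm) over 15 min at room temperature, normalized to controls, fitted to 4-parameter Hill.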

SMILES	Potency
CCCCCCCCCCCCCCCCCCNC(=O)OC1CCN(C(=O)OC[C@H](COC(=O)N(Cc2cccc[n+]2CC)C(=O)c2ccccc2OC)OC)CC1	inactive
CCOC(=O)c1cc(=O)c2c(OCC(COc3cccc4oc(C(=O)OCC)cc(=O)c34)OC(=O)[C@@H](N)CCCCN)cccc2o1	inactive
CN1N=C(C(N)=O)CCC1=O	inactive
C#Cc1ccc(-c2ccccc2F)cc1	inactive
CNC(=O)c1cnn(-c2nc(N)c3ncn([C@@H]4O[C@H](CO)[C@@H](O)[C@H]4O)c3n2)c1	inactive
CC(C)C(C)(C)C(C)(C)C(C)(C)S	inactive
O=C(NO)c1ccccc1	inactive
NS(=O)(=O)c1cc2c(cc1Cl)CN(C1CCCCC1)C2=O	inactive
O=C1Cc2cc(Cl)ccc2N1	inactive
COc1ccc(/C(C)=C/C(=O)O)c(OC)c1	inactive
CCOc1ccccc1OCC1CNCCO1 (centres undefined)	inactive
Cc1cnc(NS(=O)(=O)c2ccc(N)cc2)nc1	inactive
CCN(CC)CC(=O)Oc1ccc(NC(C)=O)cc1	inactive
CC(C)(C)c1ccc(O)c(O)c1	inactive
CCOc1ncc(F)c(=O)[nH]1	inactive
N#Cc1cc(NC(=O)C(=O)O)c(Cl)c(NC(=O)C(=O)O)c1	inactive
CC[N+](CC)(CC)CCOC(=O)C(C1CCCC1)C1CCCC1	inactive
O=c1[nH]c2ccccc2c(=O)n1CCCl	inactive
Nc1ccc(C(=O)OCC(O)CO)cc1 (centres undefined)	inactive
CCCCCCCCCCCCCCCCCCN(C)C	inactive

SMILES	Potency
CC(=O)OC[C@H]1O[C@@H](OC(C)=O)[C@H](OC(C)=O)[C@@H]1OC(C)=O	inactive
CCOc1c(N2CCOCC2)cnn(C)c1=O	inactive
Cc1ccc(C(=O)C(=O)O)cc1C	inactive
CC(CC(C#N)(c1ccccc1)C(C)C)N(C)C (centres undefined)	inactive
Cc1onc(-c2ccccc2)c1C(=O)Cl	inactive
CC(Oc1c(Cl)cccc1Cl)C1=NCCN1 (centres undefined)	inactive
c1ccc(C(O[C@H]2CCCN(CCc3ccc4c(c3)OCO4)C2)c2ccccc2)cc1	inactive
CC(C)(C)NCC(O)COc1ccccc1OCC1CCCO1 (centres undefined)	inactive
CC(C)C(=O)OCc1cccc(OC(=O)[C@@H]2N3C(=O)[C@@H](NC(=O)Cc4ccccc4)[C@H]3SC2(C)C)c1	inactive
CN(C)CCN(Cc1ccsc1)c1ccccn1	inactive
CCCCOCCOC(=O)c1cccnc1	inactive
CCC1=C[C@@H]2CN(C1)Cc1c([nH]c3ccccc13)[C@@](C(=O)OC)(c1cc3c(cc1OC)N(C)[C@H]1[C@@](O)(C(=O)OC)[C@H](OC(C)=O)[C@]4(CC)C=CCN5CC[C@]31[C@@H]54)C2	inactive
Nc1ncnc2c1ncn2Cc1c(F)cccc1Cl	inactive
COc1ccc(-n2nc(CCC(=O)N(C)O)cc2-c2ccc(Cl)cc2)cc1	inactive
Nc1cc(C(F)(F)F)ccc1S	inactive
CCOCCn1c(C2CCN(CCc3ccc(C(C)(C)C(=O)O)cc3)CC2)nc2ccccc21	inactive
CCOC(=O)NNc1nncc2ccccc12	inactive
CC(C)OP(=O)(CP(=O)(OC(C)C)OC(C)C)OC(C)C	inactive
O=C(C1CCCCC1)N1CC(=O)N2CCCc3ccccc3C2C1 (centres undefined)	inactive
